Active and inactive are the calls of the source.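 How the source made its calls, unless noted: active means fluorescence slope higher than the sample average by over 3 SD (cut at about -0.22 in these data, passing the limit was not always enough); inactive means the rest.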
Columns and labels:
[1] = inhibitors of TNFa-induced NFkB p65 translocation, primary screen, imaging, HUVEC, MLSMR starter and 10KST1 sets (AID 438;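 active means inhibition above 20% together with a positive visual image hit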;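 further: compound added about 3h40 before a 20 min TNFalpha stimulation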;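 on inhibition: signal is the nuclear over cytoplasmic p65 intensity ratio per well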); conditions: HUVEC TNFa-induced p65 nuclear translocation; cell count: measured here: nuclei count (cytotoxicity indicator), at 2.08 µM; inhibition: at 2 µM, stronger effect = higher value, 0% TNFa-plus-vehicle, 100% no-TNFa wells
[2] = inhibitors of mutant huntingtin aggregation, primary screen, imaging, exon1htt(103Q)mCFP cells, high-content imaging (AID 483;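 active means visual image review flags a hit and inhibition of aggregation exceeds 20%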;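 further: compound exposure lasted 3 days before fixation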;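 on nuclei count: percent of the per-plate median nuclei count of sample wells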); conditions: exon1htt(103Q)mCFP cell line, aggregate imaging, at 2 µM; inhibition of aggregation: stronger effect = higher value; nuclei count: measured here: cell count, toxicity
[3] = inhibitors of E-selectin induction by TNFa, primary screen, imaging, HUVEC, immunofluorescence, MLSMR starter and 10KST1 sets (AID 487;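 active means visually confirmed hit in the image check and inhibition above 20%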;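 on inhibition: signal is fraction of cell area covered by stained E-selectin grains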;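 on nuclei count: 100% = median nuclei count of all wells on the same plate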); conditions: HUVEC TNFalpha-induced E-selectin immunofluorescence imaging, at 2 µM; inhibition: stronger effect = higher value; nuclei count: measured here: cell number, toxicity
[4] = molecular target: Voltage-gated potassium channel subunit beta-2 (Rattus norvegicus) (UniProt P62483); test: KvBeta enzyme negative modulators, primary screen, biochemical, NADPH fluorescence (AID 622); conditions: recombinant KvBeta, 4-cyanobenzaldehyde reduction, at 10 µM, stronger effect = higher value;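 further: slope of raw intensity against log time taken from 70 to 1610 s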
Chain of Voltage-gated potassium channel subunit beta-2 (Rattus norvegicus) (P62483 whole entry, looked up): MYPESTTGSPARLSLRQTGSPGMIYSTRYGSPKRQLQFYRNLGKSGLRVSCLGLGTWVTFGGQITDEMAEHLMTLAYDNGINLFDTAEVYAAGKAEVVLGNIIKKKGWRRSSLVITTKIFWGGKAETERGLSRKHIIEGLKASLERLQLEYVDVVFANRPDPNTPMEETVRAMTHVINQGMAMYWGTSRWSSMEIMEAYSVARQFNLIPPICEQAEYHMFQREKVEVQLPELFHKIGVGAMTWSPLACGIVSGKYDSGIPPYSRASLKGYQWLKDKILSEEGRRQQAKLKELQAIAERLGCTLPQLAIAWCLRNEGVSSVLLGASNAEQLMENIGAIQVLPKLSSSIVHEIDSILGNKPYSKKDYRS

[5] = molecular target: Voltage-gated potassium channel subunit beta-2 (Rattus norvegicus) (UniProt P62483); test: KvBeta positive modulators, primary screen, biochemical, NADPH fluorescence (AID 623;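 active means NADPH fluorescence slope more negative than the mean of all samples by about 3 SD, 99.7% confidence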;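 further: fluorescence intensity change per second fitted from 20 to 320 s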); conditions: Recombinant KvBeta, NADPH fluorescence decrease slope, 10 min; at 10 µM; stronger effect = lower value
[6] = molecular target: Alpha-2C adrenergic receptor (Homo sapiens) (UniProt P18825); test: modulators of alpha2C/GIRK thallium flux, primary screen, cell-based, HEK293 alpha2C/GIRK1/2 (AID 624;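 active means fluorescence slope after compound addition differing from the mean of all screened samples at 99.7% confidence, in either direction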;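 further: slope of fluorescence ratio to pre-addition baseline per second over 15 to 24 s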); conditions: thallium flux BTC fluorescence, at 10 µM, actives lie on both sides
Chain of Alpha-2C adrenergic receptor (Homo sapiens) (P18825 whole entry, looked up): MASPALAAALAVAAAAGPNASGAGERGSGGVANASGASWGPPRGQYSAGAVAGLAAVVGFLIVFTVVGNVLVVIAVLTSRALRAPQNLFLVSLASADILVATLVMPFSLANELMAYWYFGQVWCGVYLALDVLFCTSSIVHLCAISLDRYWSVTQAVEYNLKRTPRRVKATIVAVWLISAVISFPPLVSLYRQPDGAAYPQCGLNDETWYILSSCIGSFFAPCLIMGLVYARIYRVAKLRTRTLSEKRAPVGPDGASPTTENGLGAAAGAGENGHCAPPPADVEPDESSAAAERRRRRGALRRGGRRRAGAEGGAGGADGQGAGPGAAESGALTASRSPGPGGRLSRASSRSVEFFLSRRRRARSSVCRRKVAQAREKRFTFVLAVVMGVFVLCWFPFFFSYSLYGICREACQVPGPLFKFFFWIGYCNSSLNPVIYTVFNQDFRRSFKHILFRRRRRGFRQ

[7] = inhibitors of Sendai virus-induced IRF3 signaling, primary screen, TLR/RLR signaling modifier project, cell-based, Sendai virus stimulus, luciferase, 10K MLSCN set (AID 602276;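 active means inhibition at or above 50% at 10 µM; inactive means inhibition below 50%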;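 further: firefly luciferase from ISG56 promoter only with Renilla not read in this screen; 0% = Sendai virus plus DMSO and 100% = medium plus DMSO without virus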); conditions: HEK293 RL24 IRF3 luciferase reporter, at 10 µM, stronger effect = higher value
[8] = inhibitors of poly I:C-induced TLR3 signaling, primary screen, cell-based, poly I:C stimulus, luciferase, 10K MLSCN set (AID 602277;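 active means inhibition of the reporter signal at or above 50%; inactive means inhibition below 50%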); conditions: HEK293-TLR3 RL24 IRF3 luciferase reporter, at 10 µM, stronger effect = higher value

| SMILES | cell count [1] | inhibition [1] | inhibition of aggregation [2] | nuclei count [2] | inhibition [3] | nuclei count [3] | fluorescence slope [4] | NADPH fluorescence slope [5] | slope [6] | inhibition [7] | inhibition [8] |
| --- | --- | --- | --- | --- | --- | --- | --- | --- | --- | --- | --- |
| O=C(Cn1cnc2c(nnn2-c2ccc(F)cc2)c1=O)N1CCCc2ccccc21 | 654 | 0.4% (inactive) | -21.9% (inactive) | 130% | 1.5% (inactive) | 102% | -0.523 (inactive) | -1.6e-06 (inactive) | 0.00588 (inactive) | 14% (inactive) | 12.1% (inactive) |
| Cc1ccc(-c2nnc(N3CCN(C(=O)CN4C(=O)c5ccccc5C4=O)CC3)c3ccccc23)cc1 | 375 | 10.2% (inactive) | -15.9% (inactive) | 109% | -158% (inactive) | 133% | -0.468 (inactive) | -5.9e-05 (inactive) | 0.00522 (inactive) | 8.25% (inactive) | 12.9% (inactive) |
| Cc1nn(-c2ccccc2)c(C)c1/C=N/O | 739 | -3.9% (inactive) | -3.1% (inactive) | 93.7% | 25% (inactive) | 94.2% | -0.446 (inactive) | 2.9e-05 (inactive) | 0.00603 (inactive) | -8.9% (inactive) | -14.8% (inactive) |
| CCOC(=O)N1CCN(Cc2nc3c(c(=O)n(C)c(=O)n3C)n2Cc2ccccc2)CC1 | 598 | 2.9% (inactive) | -8.1% (inactive) | 120% | 0.1% (inactive) | 115% | -0.538 (inactive) | -3.9e-05 (inactive) | 0.00607 (inactive) | 9% (inactive) | 14.8% (inactive) |
| CCOc1cccc(C(=O)N(Cc2ccc(F)cc2)C2CCS(=O)(=O)C2)c1 (centres undefined) | 461 | 9.3% (inactive) | -23.1% (inactive) | 92.3% | -116% (inactive) | 219% | -0.415 (inactive) | -3.8e-05 (inactive) | 0.0041 (inactive) | 14.6% (inactive) | 40.1% (inactive) |
| O=C(Cn1cnc2ccccc2c1=O)NCCC(=O)N1CCN(c2ccccc2)CC1 | 383 | -10.7% (inactive) | 8.8% (inactive) | 99.4% | 12.8% (inactive) | 95.3% | -0.405 (inactive) | -9.9e-05 (inactive) | 0.0056 (inactive) | 15.8% (inactive) | 23.6% (inactive) |
| O=C(Nc1cccc2ccccc12)N1CCN(c2ccccc2)CC1 | 767 | -6.4% (inactive) | 26.6% (inactive) | 94.9% | -12.2% (inactive) | 100% | -0.525 (inactive) | -2.7e-05 (inactive) | 0.00612 (inactive) | 8.28% (inactive) | 15.2% (inactive) |
| CC1(C)CC(=O)C2=C(C1)OC(=O)C2(NC(=O)c1cccs1)C(F)(F)F (centres undefined) | 607 | -8.2% (inactive) | 5.3% (inactive) | 104% | -9.5% (inactive) | 85.7% | -0.598 (inactive) | -4.5e-05 (inactive) | 0.00633 (inactive) | 1.37% (inactive) | 15.7% (inactive) |
| CCSc1oc(-c2cccs2)nc1S(=O)(=O)c1ccccc1 | 690 | -6.7% (inactive) | -10.8% (inactive) | 101% | -16.9% (inactive) | 104% | -0.56 (inactive) | -3.1e-05 (inactive) | 0.00698 (inactive) | 14.5% (inactive) | 34% (inactive) |
| O=C(NCCc1c[nH]c2ccccc12)c1ccc(S(=O)(=O)NCc2ccco2)cc1 | 398 | 9.3% (inactive) | 14.7% (inactive) | 89.6% | -42.9% (inactive) | 98.6% | -0.578 (inactive) | -2.7e-05 (inactive) | 0.00486 (inactive) | 15.3% (inactive) | 30.7% (inactive) |
| CCOC(=O)C1=C(C)Nc2nnnn2C1c1c[nH]c2ccccc12 (centres undefined) | 498 | 0.6% (inactive) | 1.4% (inactive) | 47.3% | -59.7% (inactive) | 101% | -0.612 (inactive) | -1.2e-05 (inactive) | 0.00469 (inactive) | 7.12% (inactive) | 8.76% (inactive) |
| COc1cc(C2CC(=O)NC3=C2C(=O)CC(C)(C)C3)ccc1O (centres undefined) | 380 | -2.2% (inactive) | 6.5% (inactive) | 101% | 2.8% (inactive) | 105% | -0.41 (inactive) | -4.2e-05 (inactive) | 0.00203 (inactive) | 1.82% (inactive) | 16.2% (inactive) |
| COc1cc(NC(=O)CSCc2cnn(-c3ccccc3)c2-n2cccc2)cc(OC)c1 | 662 | 6.1% (inactive) | 9.3% (inactive) | 97.9% | -32% (inactive) | 98.1% | -0.315 (inactive) | -7.1e-05 (inactive) | 0.00868 (inactive) | 15.7% (inactive) | 11.2% (inactive) |
| O=[n+]1c2c(n([O-])c3cc(F)c(N4CCCC4)cc31)CCC2 | 709 | -9.4% (inactive) | 3% (inactive) | 78.5% | -98.9% (inactive) | 123% | -0.574 (inactive) | -5.8e-06 (inactive) | 0.00378 (inactive) | 0.0339% (inactive) | 0.593% (inactive) |

Source: PubChem BioAssay
